Compounds with a hit are over-represented: about 5.3% of the library has one in this group of screens.
IMPase Li inh – IMPase inhibition in cells with lithium potentiation; CHO-M1 cells, IP1 TR-FRET (IP-One), carbachol + lithium; AID 1457; 210,000 compounds, 0.35% hits; Potency, µM (highest dose often 59.4 µM), inactives show top-dose activity, negative = IMPase inhibition, most hits filed as inhibitors;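 further: IP1 builds up when IMPase is blocked and the TR-FRET signal falls; potency means the concentration at half of the fitted maximal effect; plate controls were basal vehicle for no effect and high inhibitor control for full effect; nearly all actives have a fitted effect of over 50% in size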
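Lithium-sensitised IP1 accumulation assay; M1-expressing CHO cells treated 30 min at 37C with compound. Competitive antibody detection by time-resolved FRET followed a 10 min room-temperature lysis step.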
ALOX15B inhib – inhibitors of human 15-lipoxygenase 2 (ALOX15B); purified 15hLO-2, xylenol orange hydroperoxide absorbance; Potency, µM (series often up to 57.1 µM), for the others: at the top dose activity change, negative = inhibition, actives largely listed as inhibitors; 110,000 compounds, 0.56% hits; O15296; AID 881; further: potency means the concentration at half of the fitted maximal effect; nearly all actives have a fitted effect of over 60% in size
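Purified human 15hLO-2 (50 nM final) preincubated with compounds 15 min at room temperature in 25 mM Hepes pH 7.5, 0.01% Triton X-100, then 45 uM arachidonic acid added for 90 min; hydroperoxide detected via ferrous/xylenol orange, 573/405 nm absorbance ratio.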
HPGD block – HPGD (human) dehydrogenase inhibition; 150,000 compounds, 4.3% hits; Potency, µM, for inactives: at the highest dose activity change, negative = inhibition, actives largely listed as inhibitors; purified HPGD, NADH fluorescence kinetic, PGE2 substrate; P15428; AID 894; active means well fitted inhibition curve with a large enough effect, not every such curve was filed as active; inconclusive means small, poorly fitted or top-dose-only effect, or another doubt; inactive means no such curve, though single readings can be large or run the other way; further: potency means the concentration at half of the fitted maximal effect
Target sequence (P15428 whole entry, looked up): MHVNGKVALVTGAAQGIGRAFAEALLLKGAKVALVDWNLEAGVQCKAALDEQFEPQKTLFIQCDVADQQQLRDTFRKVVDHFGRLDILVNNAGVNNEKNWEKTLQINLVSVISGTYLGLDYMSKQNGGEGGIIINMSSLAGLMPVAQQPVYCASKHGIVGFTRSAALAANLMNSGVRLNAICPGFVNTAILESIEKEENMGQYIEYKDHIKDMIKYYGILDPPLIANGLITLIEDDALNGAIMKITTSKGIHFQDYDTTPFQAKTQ
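20 nM HPGD preincubated 15 min at room temperature with compound in 50 mM Tris-HCl pH 8, 0.01% Tween 20. Started with 1 mM NAD+ and 30 uM prostaglandin E2; NADH fluorescence (360/450 nm) read 5 times over 30-s intervals, last minus first.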
PNC inhibitor – perinucleolar compartment assembly inhibition | 140,000 compounds, 3.1% hits | AID 2417 | activity change (PNC), negative = inhibition, % at 10 µM | PC3M PTB-GFP, PNC prevalence imaging, 16 h; hits give low values;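 active means readout at or below -70, meaning at least 70% loss of cells showing the perinucleolar compartment, a nuclear body marking cancer cells; inconclusive means readout between -30 and a set limit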;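 further: plate controls were DMSO wells for no effect and camptothecin positive control wells for full effect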
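Compounds are pinned in duplicate onto adhered PC3M cells stably expressing GFP-tagged PTB and incubated 16 h at 37 C. Cells are then fixed, nuclei stained with Hoechst, and PNC-positive cells counted.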
12-hLO inh – inhibitors of human 12-lipoxygenase (ALOX12); purified 12-hLO, xylenol orange hydroperoxide absorbance; 150,000 compounds, 0.12% hits; AID 1452; Potency, µM (top dose mostly 57.1 µM), without a hit: at the top dose activity change, negative = inhibition, most hits filed as inhibitors; further: potency means the concentration at half of the fitted maximal effect; nearly all actives have a fitted effect of over 55% in size
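Lipoxygenase turnover measured by absorbance at 573 and 405 nm after Fe-XO development. Human 12hLO 150 nM, arachidonate 40 uM, pH 7.0 Hepes buffer with detergent; 15 min compound preincubation, 30 min reaction.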
IMPase cell inh – membrane-permeable compound that blocks inositol monophosphatase; P97697; CHO-M1 cells, IP1 accumulation, HTRF TR-FRET ratio; inhibition (IP1 accumulation), % at 46.1 µM; 120,000 tested, under 10 active; active means well fitted curve in the direction sought with a large enough effect in the signal ratio, not every such curve was filed as active; inconclusive means small, poorly fitted or top-dose-only effect, or a change in a side signal; inactive means no such curve, though single readings can be large or run the other way; the % refers to the signal ratio;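 further: cells stimulated with carbachol in lithium chloride buffer; plate controls were DMSO basal wells for no effect and reference inhibitor wells for full effect; higher means more IMPase inhibition seen as more IP1 and lower FRET ratio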
Target sequence (P97697 whole entry, looked up): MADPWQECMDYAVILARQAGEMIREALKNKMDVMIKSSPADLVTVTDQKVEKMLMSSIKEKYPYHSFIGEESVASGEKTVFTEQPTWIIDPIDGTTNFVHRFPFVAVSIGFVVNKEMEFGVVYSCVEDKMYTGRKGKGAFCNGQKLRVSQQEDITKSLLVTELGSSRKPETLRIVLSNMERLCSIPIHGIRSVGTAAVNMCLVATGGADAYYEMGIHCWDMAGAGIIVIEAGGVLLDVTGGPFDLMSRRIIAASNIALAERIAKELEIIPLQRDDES
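Measured: the HTRF emission ratio (665/620 nm) plus the 620 nm donor channel, each fitted to the Hill equation to give AC50. Cells were CHO-M1 given compounds up to 46 uM and a 30 min carbachol stimulation at 37C.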
* marks the source's active call; other numbers are inactive results; ? = inconclusive; . = no result given; ! = repeats disagree; [ ] = dose if it differs, or a comment. Unless noted, the call rests on the fitted dose curve; in most records, active means well fitted curve in the direction sought with a large enough effect; inconclusive means small, poorly fitted or top-dose-only effect, or another doubt; inactive means no such curve, though single readings can be large; an effect the other way counts as inactive or inconclusive. Unless noted, on the % scale 0 is the no-effect control and ±100 the full control effect.

SMILES	IMPase Li inh	ALOX15B inhib	HPGD block	PNC inhibitor	12-hLO inh	IMPase cell inh
CCCCc1n[nH]c(=S)n1Cc1ccc(Cl)cc1	3%	.	.	.	.	.
CCCC(=O)c1ccc(N2CCC(C)CC2)c(F)c1	-3%	.	14µM*	8	-6%	.
O=C(Nc1ccc(Cl)cc1)[C@@H]1[C@@H]2C(=O)N(c3ccc(Cl)cc3)C(=O)[C@@H]2[C@H]2C=CC=NN21	-2%[38.3 µM]	-14%	-8%	?	?	0
O=c1c2ccccc2nc(N/N=C/c2ccc(O)cc2)n1O	5%	11%	13µM*	?	0%	5
O=C(NCCSc1c[nH]c2ccccc12)c1c(F)cccc1F	6%	.	.	.	.	.
CC(=O)c1ccc(N2CCN(C(=S)Nc3ccccc3F)CC2)cc1	.	.	.	3	0%	-6
Cc1ccc(C(=O)COC(=O)c2cccs2)cc1	1%	.	28µM*	78	-8%	-8
O=C(NCc1ccccc1)c1ccco1	1%	.	-17%	19	-3%	1
CCOc1ccc2nc(SCC(=O)c3ccc(C)s3)sc2c1	27%[38.3 µM]	4%	14µM*	34	0%	0
CCn1c2ccccc2c2cc(NC(=O)c3cc(OC)cc(OC)c3)ccc21	11%	.	?	-97*	0%	.
COc1cc2cc(C)c(SCC(=O)N3CCOCC3)nc2cc1OC	.	-1%	.	-13	-2%	1
O=C(NCc1ccco1)c1ccc(Br)s1	3%[38.3 µM]	-2%	16µM*	-15	-1%	-1
Cc1cc([N+](=O)[O-])cc(C)c1OCC(=O)N/N=C/c1ccc(OC(=O)c2ccccc2Br)cc1	7%	.	-6%	62	-1%	.
Cc1ccc2nc(NC(=O)c3ccc(Cn4cc(Cl)cn4)o3)sc2c1	-2%	.	?	-100*	-1%	-11
S=c1[nH]nc(-c2cccnc2)n1/N=C/c1ccc(Br)s1	0%	.	16µM*	-9	1%	.
Cc1ccc(S(=O)(=O)Nc2cnn(-c3ccccc3)c(=O)c2Cl)cc1	10%	.	.	.	.	.
O=c1[nH]c(=O)n(CCO)c2nnn(Cc3ccccc3)c12	-2%[38.3 µM]	2%	28µM*	?	1%	2
Cc1nc(CCNC(=O)Cc2ccc(Cl)cc2)cs1	0%[38.3 µM]	-1%	-4%	-90*	2%	-2
COc1ccc(-c2cc(-c3cccs3)c(C#N)c(SCC(=O)NCc3ccccc3OC)n2)cc1	?	-23%	?	55	0%	4
O=C(O)c1ccc(C(=O)O)cc1	-6%	2%	-3%	.	0%	.
Cc1cccc2sc(NNC(=O)c3ccc4c(c3)OCCO4)nc12	8%	.	32µM*	10	-6%	.
COc1ccc(NS(=O)(=O)c2ccc3c(c2)Cc2ccccc2-3)cn1	0%[38.3 µM]	-2%	-20%	16	-15%	5
O=S(=O)(Nc1ccc(S(=O)(=O)N2CCCCCC2)cc1)c1cccs1	28%[38.3 µM]	0%	-9%	4	-3%	4
O=C(NCc1cccnc1)c1ccc(NC(=O)c2cccc([N+](=O)[O-])c2)cc1	-1%	.	.	.	.	.
COc1cc(/C=C2\SC(c3ccc(C)cc3)=NC2=O)ccc1O	28%	?	?	-95*	-11%	39
SMILES	IMPase Li inh	ALOX15B inhib	HPGD block	PNC inhibitor	12-hLO inh	IMPase cell inh
COc1ccc(CCNC(=O)c2cc(-c3ccc(C)c(C)c3O)n[nH]2)cc1OC	19%[38.3 µM]	-8%	-28%	?	-11%	1
CC(Sc1nnnn1-c1ccccc1)C(=O)Nc1ccccc1-c1ccccc1 (configuration not stated)	11%	.	-1%	-134*	-1%	.
O=C(CCN1C(=O)C2C3C=CC(C3)C2C1=O)NCCc1ccccc1 (configuration not stated)	3%	0%	-10%	-93*	-3%	2
Cc1nc2ccccc2n1S(=O)(=O)N(C)C	5%[38.3 µM]	15%	-3%	?	6%	0
O=C1CC(c2ccco2)CC(O)=C1C=Nc1cc(Cl)ccc1O (configuration not stated)	-4%[38.3 µM]	?	8.9µM*	-8	?	11
Cc1ccc(-c2noc(CCC(=O)N3CCCC3)n2)cc1	-5%[38.3 µM]	-5%	25µM*	?	-7%	0
O=c1c2ccccc2oc2nc(-c3ccco3)n(CCc3ccccc3)c(=O)c12	7%[38.3 µM]	-5%	3%	-100*	-5%	-2
C=CCc1c(OC(C)=O)c2ccccc2n(C)c1=O	-3%	.	-14%	-106*	3%	.
O=C(c1ccc(-n2cnnn2)cc1)N1CCCCC1	5%	.	16µM*	35	0%	0
O=C(N/N=C/c1cn(-c2ccccc2)nc1-c1cc2ccccc2o1)c1ccncc1	10%	.	-28%	76	-2%	.
Cn1c(=O)[nH]c(=O)c2c1nc1n(CCO)c(-c3ccccc3)cn21	.	.	.	.	.	-7
CCN1CCCC1CNC(=O)c1csc2c1CCCC2 (configuration not stated)	49%[38.3 µM]	3%[11.4 µM]	-4%	-85*	1%	3[1.84 µM]
S=c1[nH]nc(-c2ccco2)n1/N=C/C=C/c1ccco1	6%	.	14µM*	?	-1%	.
CCn1c(/N=C/c2ccccc2NS(=O)(=O)c2ccc(C)cc2)nc2ccccc21	-1%	.	-6%	?	-2%	-5
COc1ccc(-n2ncc3c(NCc4cccs4)ncnc32)cc1	-8%[38.3 µM]	11%	?	16	-21%	-3
COC(=O)C1Cc2ccccc2CN1C(=O)CCl (configuration not stated)	-7%	.	.	.	.	.
COc1ccc(/C=C(\CC(=O)O)c2nc3ccccc3o2)cc1	5%	.	.	.	.	.

Screening data (PubChem BioAssay)
